GDH-TPI inh – GDH-TPI coupled enzyme inhibition counter-screen. GDH-TPI coupled enzyme counterscreen, NADH absorbance. inhibition, % at 4.8 µM. 360,000 compounds, 1.2% hits; in the data active means inhibition above about 30%
Mtb FBA inh – inhibitors of M. tuberculosis fructose-bisphosphate aldolase; P9WQA3; purified M. tuberculosis FBA, fluorescence read-out; inhibition, % at 1 µM; 360,000 compounds, 2.3% hits; in the data active means inhibition above about 27%
Rv3671c inh – inhibitors of M. tuberculosis serine protease Rv3671c. P9WHR9. inhibition, % at 5.96 µM. 320,000 compounds, 0.048% hits; in the data active means inhibition above about 38%;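 further: extracellular domain of Rv3671c used as enzyme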
Mtb UGM inh – Mtb UDP-galactopyranose mutase inhibition | P9WIQ1 | purified UGM, fluorescence polarization probe displacement | inhibition, % at 10 µM | 320,000 compounds, 0.06% hits | AID 504406; in the data active means inhibition above about 10%, passing the limit was not always enough; inconclusive means no clear call, values can overlap the other calls
RecA intein inh – blocks M. tuberculosis RecA intein splicing; cell-free RecA intein splicing, fluorescence; inhibition, % (test concentration not listed); 290,000 compounds, 0.75% hits; AID 2221; in the data active means inhibition above about 30%; inconclusive means no clear call, values can overlap the other calls
Target sequence (P9WHJ3 whole entry, looked up): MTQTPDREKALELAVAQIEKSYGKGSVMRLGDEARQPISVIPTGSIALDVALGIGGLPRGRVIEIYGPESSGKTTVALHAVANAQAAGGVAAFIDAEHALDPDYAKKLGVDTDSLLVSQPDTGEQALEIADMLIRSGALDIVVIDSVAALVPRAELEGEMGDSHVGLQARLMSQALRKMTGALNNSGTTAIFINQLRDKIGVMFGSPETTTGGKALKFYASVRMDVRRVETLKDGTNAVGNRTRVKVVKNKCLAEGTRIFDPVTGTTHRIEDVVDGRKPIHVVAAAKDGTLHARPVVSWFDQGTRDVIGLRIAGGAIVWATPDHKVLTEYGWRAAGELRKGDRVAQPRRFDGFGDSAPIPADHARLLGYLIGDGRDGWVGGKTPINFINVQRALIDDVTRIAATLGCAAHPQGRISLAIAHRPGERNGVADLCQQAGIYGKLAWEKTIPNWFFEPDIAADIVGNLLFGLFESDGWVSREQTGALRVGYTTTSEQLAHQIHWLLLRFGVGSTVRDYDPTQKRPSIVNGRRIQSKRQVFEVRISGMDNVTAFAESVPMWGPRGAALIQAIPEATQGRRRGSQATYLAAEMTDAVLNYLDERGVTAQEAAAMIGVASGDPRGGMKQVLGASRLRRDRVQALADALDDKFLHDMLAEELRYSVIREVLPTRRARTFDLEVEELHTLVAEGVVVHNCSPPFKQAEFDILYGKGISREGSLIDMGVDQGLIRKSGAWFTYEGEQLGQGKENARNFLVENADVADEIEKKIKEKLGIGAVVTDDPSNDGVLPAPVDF
Mtb bLac sens – beta-lactam sensitization of Mtb H37Rv; M. tuberculosis H37Rv growth with meropenem, percent inhibition; inhibition, % at 25 µM; 330,000 compounds, 0.27% hits;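 further: growth measured after seven days incubation then overnight dye step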
GFP chromophore – counter-screen GFP chromophore formation inhibition | shares compounds with RecA intein inh | 2,100 compounds, 83% hits | AID 434968 | EC50, µM | cell-free GFP chromophore formation, fluorescence
A number is an active result; - = inactive; ? = inconclusive; . = no result given. Shown are actives, neighbours in structure and some others; about 4% of the full set was active somewhere. Unless noted, how the calls were made is not given here.

SMILES	GDH-TPI inh	Mtb FBA inh	Rv3671c inh	Mtb UGM inh	RecA intein inh	Mtb bLac sens	GFP chromophore
[O-]C1=N/[N+](=C/c2ccccc2Cl)CC1	-	-	-	-	70	-	17
CCC1NC(=O)c2cc3ccccc3cc2-n2c1nc1ccc(OC)cc1c2=O (stereo not drawn)	-	-	.	.	.	.	.
O=[N+]([O-])c1c(Nc2ccc(O)cc2)cc(Cl)c2nonc12	-	-	-	-	95	-	1
COc1cccc(NC(=S)/C(=C(\[O-])c2ccc(OC(F)F)cc2)[n+]2ccccc2)c1	-	-	-	-	37	-	35
Cc1cccc(CS(=O)(=O)c2ncc(Cl)c(C(=O)Nc3nnc(C(C)C)s3)n2)c1	-	-	-	-	86	-	0.86
C=CCn1c(CC(C)(C)C)nc2ccccc21	-	-	-	-	-	-	.
Cc1cc(Nc2ccc(F)cc2)c2ccccc2n1	-	-	.	.	.	.	.
COc1cc(/C=N/NC(=S)Nc2cccc(Cl)c2C)ccc1OCC(=O)N1CC(C)OC(C)C1 (stereo not drawn)	33	-	-	-	55	-	37
Cc1cc(C)c2c(N)c(C(=O)Nc3ccccc3F)sc2n1	-	-	-	-	-	-	.
O=C(c1cccs1)n1nc(-c2ccco2)nc1SCc1ccccc1	.	.	-	-	-	-	.
O=C1c2[nH]nc(-c3ccccc3O)c2C(c2cccc(Cl)c2)N1Cc1ccco1 (stereo not drawn)	-	-	-	-	34	?	-
COc1ccc(C(N)c2nccc3cc(OC)c(OC)cc23)cc1OC (stereo not drawn)	-	-	-	-	92	-	-
O=C(c1ccc2nc(Cc3cccc(Cl)c3)oc2c1)N1CCC(O)CC1	-	-	-	-	42	-	-
C1CCN(c2nc3nonc3nc2N2CCCCC2)CC1	-	-	-	-	-	-	.
N#CC1=CN(Cc2ccccc2)C=C(/C=N/Nc2ccccc2)C1	-	-	-	-	.	-	.
O=C(O)CN1C(=O)/C(=C\c2cccc(OC(=O)c3ccco3)c2)SC1=S	-	-	-	-	31	-	-
Cc1noc(C)c1COC(=O)Cc1ccc(Br)cc1	-	-	-	-	-	-	-
Cc1ccc(Sc2ncnc3onc(C)c23)cc1	-	-	-	-	41	-	-
Cc1ccc(C2=NN(C(=O)CCl)C(c3ccco3)C2)o1 (stereo not drawn)	-	-	.	.	63	.	40
COc1ccccc1CCN=C(N)NS(=O)(=O)c1ccc(C)cc1	-	-	-	-	-	-	.
O=c1[nH]c(Nc2ccccc2Cl)cc2ccccc12	-	-	-	-	86	-	16
CN1CCN(C2=C(Cl)C(=O)C(c3cnc(N4CCCCC4)s3)=C(Cl)C2=O)CC1	-	-	-	-	83	-	3.7
COc1cccc(CNc2ccc3[nH]c(=O)[nH]c3c2)c1OCc1ccccc1F	-	-	-	-	-	-	.
COC(CN(C(=O)CCl)C(C(=O)NC1CCCCC1)c1ccc(Cl)cc1)OC (stereo not drawn)	-	-	-	-	35	-	34
CN(C(=O)COC(=O)c1ccc([N+](=O)[O-])cc1Cl)C1CCCCC1	-	-	-	-	-	-	.
SMILES	GDH-TPI inh	Mtb FBA inh	Rv3671c inh	Mtb UGM inh	RecA intein inh	Mtb bLac sens	GFP chromophore
N#Cc1cc(-c2ccccc2)nc(Oc2ccccc2)n1	-	-	-	-	60	-	33
Cc1ccc(Cn2c(=N)c(C(=O)NCCN3CCOCC3)cc3c(=O)n4ccccc4nc32)cc1	-	-	-	-	-	-	.
Cc1nc(-c2ccccc2)sc1-c1n[nH]c(=S)n1C	-	-	-	-	-	-	.
Cc1cccc(N(C(=O)CNC(=O)c2ccco2)C(C(=O)NC2CCCCC2)c2cccnc2)c1 (stereo not drawn)	-	-	-	-	-	-	.
Cn1nc([N+](=O)[O-])nc1Sc1cccc2cccnc12	-	-	-	-	-	-	.
O=S(=O)(Nc1ncccn1)c1ccc(NC(=S)NCCc2ccc(Cl)cc2)cc1	-	-	-	-	-	-	.
O=C(O)c1ccccc1Nc1cc(Cl)c2nonc2c1[N+](=O)[O-]	-	-	-	-	90	-	2.6
O=C1C=C(NNC(=O)c2ccncc2)CC(c2ccccc2)C1 (stereo not drawn)	-	-	-	-	-	-	.
O=[N+]([O-])c1ccc(/C=C2\CCC(C3=CCCC3)=C2N2CCOCC2)cc1	-	-	-	-	-	?	.
CC(=O)O[C@]1(C(C)=O)CC[C@H]2[C@@H]3C[C@H](C)C4=CC(=O)CC[C@]4(C)[C@H]3CC[C@@]21C	-	-	-	-	-	-	.
CCc1ccc(S(=O)(=O)Nc2ccc(O)c3ccccc23)cc1	-	-	-	-	92	-	0.15
Cc1ccccc1Nc1cc2ccccc2c(=O)[nH]1	-	-	-	-	71	-	?
Cc1c2cnn(CC(=O)NCCN3CCOCC3)c(=O)c2c(C)n1Cc1ccc(F)cc1	-	-	-	-	-	-	.
O=C(Oc1ccccc1N1C(=O)CCC1=O)c1ccco1	-	-	-	-	36	-	-
CC(=O)NC(Cc1ccc(N(CCCl)CCCl)cc1)C(=O)O (stereo not drawn)	-	-	-	-	-	-	.
[O-]C1=N/[N+](=C/c2ccccc2)CC1	-	-	-	-	81	-	30
O=C(O)c1cccc(Nc2cc(Cl)c3nonc3c2[N+](=O)[O-])c1	-	-	-	-	88	-	4.8
Cc1ccc(C(=O)COC(=O)C(C)N2C(=O)C3C4C=CC(C4)C3C2=O)cc1C (stereo not drawn)	-	-	.	-	-	-	.
N#CC1=C(N)N(c2ccccc2)C(c2cccc([N+](=O)[O-])c2)C1(C#N)C#N (stereo not drawn)	-	-	-	-	39	-	24
Cn1c(=O)[nH]c(=O)c2c1nc([N+](=O)[O-])n2Cc1ccccc1	-	-	-	-	62	-	17
Cc1[nH]c2ccccc2c1CCNC(=O)c1ccc2c(c1[N+](=O)[O-])C(=O)c1ccccc1C2=O	-	-	-	-	84	-	31
O=C(CN1C(=O)S/C(=C\C=C\c2ccccc2)C1=O)Nc1ccccc1C(=O)O	35	-	-	-	60	-	10
O=C(c1cccc(OC2CCN(Cc3ccc(F)cc3Cl)CC2)c1)N1CCCC1	-	-	-	-	-	-	.
CCCCC(=O)NC(c1cccc([N+](=O)[O-])c1)c1c(OC(C)=O)ccc2ccccc12 (stereo not drawn)	-	-	-	-	35	-	-
CCN(CC)C(=O)c1ccc2c(c1)C1C(Cl)C(Sc3ccccc3[N+](=O)[O-])CC1C(C(=O)O)N2 (stereo not drawn)	-	-	-	-	36	-	23
O=S(=O)(Nc1ccc(O)c2ccccc12)c1ccc(F)cc1	-	-	-	-	94	-	0.15
O=S(=O)(Cc1ccccc1)Nc1ccc(Br)cn1	-	-	-	-	-	-	.
C=CCN(CC=C)C(=S)NC(=O)/C=C/c1ccccc1	-	-	-	-	-	-	.
